The results in this text go back to PubChem BioAssay (NCI).

Holding throughout (test): NCI-60 one-dose screen, 48 h (100 = growth as untreated, 0 = no growth, -100 = all killed)
Holding throughout (conditions): 10 µM

The subject of assay [1] is SR leukemia.
For assay [2], the system named is RPMI-8226 leukemia.
Assay [3] relates to OVCAR-8 ovarian.
Assay [4] has as its system OVCAR-5 ovarian.
Assay [5] has as its system OVCAR-4 ovarian.
Assay [6] relates to SK-OV-3 ovarian.
The test system of assay [7] is IGROV1 ovarian.
In assay [8] the test system is OVCAR-3 ovarian.
Assay [9] concerns HS 578T breast.
The subject of assay [10] is NCI/ADR-RES ovarian.
For assay [11], the system named is T-47D breast.
For assay [12], the system named is BT-549 breast.
In assay [13] the test system is MDA-MB-435 melanoma.
For assay [14], the system named is SW-620 colon.
Assay [15] concerns HCT-116 colon.
For assay [16], the system named is KM12 colon.
For assay [17], the system named is HCC-2998 colon.
The subject of assay [18] is MCF7 breast.

This is part of a sample that, as a whole, favours compounds with a hit. Of some 83,000 tested, about 20% had one in any assay.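 Method: cells in 96-well plates; compound added at one concentration; 48 h incubation; percent growth measured; values under 10 scored active.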 Unmarked numbers belong to inactive results. The source made the active and inactive calls.

With `COc1cc(/C=C2\C(=O)Nc3cc(C)c(O)cc32)cc(OC)c1OC`, the growth was 21.4% in [1]; -18.3% (active) in [2]; 72.1% in [3]; 94.5% in assay [4]; 62.6% in [5]; 77.5% in assay [6]. For the same molecule, the growth was 47.7% in assay [7]; 35.7% in assay [8]; 56.6% in assay [9]; 51.4% in assay [10]; 39.2% in [11]; 42.3% in assay [12]. In addition, the growth in [13] is -34.5% (active); in [14] it was 55.1%; in assay [15], 56.8%; in assay [16] it was 21.9%.

Turning to `COc1cc(-c2nc(-c3nnc(-c4cccnc4)o3)c3ccccn23)cc(OC)c1OC`, the growth in assay [1] is 104%; in [2], 60.9%; in assay [3], 73.8%; in assay [4], 110%; in assay [5], 123%; in assay [6], 108%. Also, the growth in assay [7] was 103%; in [8] it was 129%; in assay [9], 103%; in assay [10], 82.2%; in assay [11], 100%; in [12] it was 97.7%. In addition, the growth is 99.2% in assay [13]; 92.8% in [14]; 96.8% in assay [15]; 99.9% in assay [17]; 100% in [16].

As for `COCCOC(=O)NC(=O)Nc1ccc(/C(=N/O)c2ccc(Cl)cc2)cc1`, the growth in [1] is 8.7% (active); in assay [2], 22.3%; in assay [3] it was 4.12% (active); in assay [4], 47.1%; in assay [5], 43.7%; in [6], 4.2% (active). In addition, the growth in assay [7] is 30.9%; in assay [8], 0.755% (active); in assay [9], 34.4%; in assay [10], -3.69% (active); in [11], 62.5%; in assay [12] it was 50.9%. Also, the growth in [13] is 3.81% (active); in [14], 29%; in assay [15], 4.17% (active); in assay [17] it was -1.35% (active); in assay [16], 11.7%.

As for `O=C(N/N=C\c1cc(Cl)ccc1O)c1ccncc1`, the growth in assay [1] is 26.8%; in assay [2], 52.7%; in assay [3], 44.5%; in [4], 83.9%; in assay [5], 31.4%; in assay [6], 59.4%. For the same molecule, the growth is 33% in assay [7]; 19.1% in [8]; 125% in assay [9]; 26.8% in assay [10]; 30.1% in assay [11]; 89.4% in assay [13]. Moreover, the growth was 64.7% in assay [14]; 14.6% in assay [18]; 24.6% in assay [15]; 45.2% in assay [17]; 53.6% in assay [16].

As to `CC(=O)Nc1nc(C)c(C(=O)NNC=O)s1`, the growth in assay [1] is 105%; in assay [2] it was 118%; in assay [3] it was 102%; in assay [4] it was 108%; in assay [5], 118%; in assay [6] it was 141%. Moreover, the growth was 13% in assay [7]; 98.6% in assay [8]; 77% in [9]; 104% in assay [10]; 127% in [11]; 107% in assay [13]. Further, the growth was 101% in assay [14]; 92.4% in assay [18]; 121% in assay [15]; 79.4% in [17]; 105% in assay [16].

As for `Clc1ccc(-c2nc(-c3cccs3)cn3ccnc23)cc1`, the growth in assay [1] is 59.5%; in [2], 64.7%; in assay [3], 81%; in assay [4], 108%; in [5], 64.6%; in assay [6], 50.2%. For the same molecule, the growth in assay [7] is 60.9%; in assay [8], 72.6%; in assay [9], 87%; in assay [10] it was 55.5%; in assay [11], 16.3%; in assay [13], 23.2%. For the same molecule, the growth in assay [14] was 57.3%; in assay [18], 19.1%; in assay [15] it was 68%; in assay [17], 47.8%; in [16], 50.5%.

`Nc1ccn([C@@H]2O[C@H](COP(=O)(O)O[C@@H]3C[C@H](n4cc(F)c(=O)[nH]c4=O)O[C@@H]3COP(=O)(O)O[C@@H]3C[C@H](n4cc(F)c(=O)[nH]c4=O)O[C@@H]3COP(=O)(O)O[C@@H]3C[C@H](n4cc(F)c(=O)[nH]c4=O)O[C@@H]3COP(=O)(O)O[C@@H]3C[C@H](n4cc(F)c(=O)[nH]c4=O)O[C@@H]3COP(=O)(O)O[C@@H]3C[C@H](n4cc(F)c(=O)[nH]c4=O)O[C@@H]3COP(=O)(O)O[C@@H]3C[C@H](n4cc(F)c(=O)[nH]c4=O)O[C@@H]3COP(=O)(O)O[C@@H]3C[C@H](n4cc(F)c(=O)[nH]c4=O)O[C@@H]3COP(=O)(O)O[C@@H]3C[C@H](n4cc(F)c(=O)[nH]c4=O)O[C@@H]3COP(=O)(O)O[C@@H]3C[C@H](n4cc(F)c(=O)[nH]c4=O)O[C@@H]3COP(=O)(O)O[C@@H]3C[C@H](n4cc(F)c(=O)[nH]c4=O)O[C@@H]3COP(=O)(O)OCCOCCOCCOCCOCCOCCO)[C@H](O)C2O)c(=O)n1` (some centres not stated): the growth in assay [1] is 44.3%; in [2] it was 50.1%; in [3], 40.7%; in assay [4] it was 89.9%; in assay [5] it was 84%; in [6], 32%. Besides, the growth in [8] is 64.5%; in assay [9] it was 111%; in assay [10], 39.5%; in assay [11], 80.5%; in [12] it was 48.7%; in assay [13], 61.4%. Besides, the growth is 58.2% in [14]; 19.4% in [18]; 20.4% in [15]; 50.4% in assay [17]; 47% in assay [16].

On to `O=[N+]([O-])c1ccc(-c2nc(-c3ccccc3)c(-c3ccccc3)n2-c2ccccc2)cc1`, for which the growth was 4.19% (active) in assay [1]; -20.3% (active) in assay [2]; 26.7% in [3]; 91.5% in assay [4]; 24.7% in assay [5]; 55.5% in [6]. Moreover, the growth in assay [7] is -29.1% (active); in assay [8] it was 40.2%; in assay [9], 20.5%; in [10], 5.77% (active); in [11] it was 21.6%; in [13], 36.5%. Also, the growth in assay [14] was 48.8%; in assay [18], 19.6%; in assay [15] it was 33.2%; in assay [17], -36.9% (active); in assay [16], 37%.

Regarding `O=[N+]([O-])c1ccc(-c2nc(Cl)c3c(n2)CCCC3)o1`, the growth was 44.7% in assay [1]; 85.3% in assay [2]; 85% in assay [3]; 103% in assay [4]; 89.6% in assay [5]; 108% in assay [6]. The growth was 89.3% in assay [7]; 108% in assay [8]; 86.8% in [9]; 89.9% in [11]; 83.1% in assay [12]; 87.6% in [13]. The growth in assay [14] is 56.8%; in assay [18], 46.9%; in [15] it was 55.2%; in assay [17] it was 92.4%; in [16] it was 96.5%.
